Source: PubChem
TDP1 block: TDP1 (human) enzyme inhibition; recombinant TDP1, AlphaScreen DNA substrate cleavage; 0.28% of 350,000 active; Potency, µM (top dose mostly 130 µM), inactives show top-dose activity change, negative = inhibition, hits mostly inhibitors; Q9NUW8; also: potency is read from the fitted curve at half-maximal effect; nearly all actives have a fitted effect of over 40% in size
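Here, a 5' biotin and 3' phosphotyrosine-FITC DNA oligonucleotide reports Tdp1 activity: intact substrate bridges AlphaScreen beads, while cleavage leaves a 3' phosphate and drops signal. All incubations at room temperature.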
CtBP-E1A blk: CtBP/E1A binding inhibition; AlphaScreen GST-E1A/His-CtBP binding, 1536-well; active compounds read low; activity change, % (concentration not given with the values); 0.49% of 340,000 active; AID 651724; in the data active = activity change below about -65%; inconclusive = mostly about -30% to -63%
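AlphaScreen with 125 nM GST-E1A and 125 nM His-CtBP (5X stocks) in Tris pH 8.0, 300 mM NaCl, BSA, Tween 20, TCEP. Compounds preincubated 2 h at 37 deg C, then glutathione donor/nickel acceptor beads added for 1 h at 37 deg C in dark.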
DT40 TDP1 CPT: DT40-hTDP1 cell growth loss with CPT; chicken DT40 Tdp1-/-;hTDP1 cells + 20 nM CPT, ATP luminescence, 48 h; Potency, µM (series often up to 46.2 µM), for inactives: top-dose activity change, negative = growth inhibition, usual class: inhibitors; 12% of 420,000 active; also: potency is read from the fitted curve at half-maximal effect; nearly all actives have a fitted effect of over 55% in size
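Chicken DT40 Tdp1-/- cells complemented with human TDP1, 400 cells/well, exposed to compounds plus 20 nM camptothecin for at least 48 h at 37 C; viability read as ATP content by CellTiter-Glo luminescence.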
TDP1 cell noCPT: qHTS for Inhibitors of human tyrosyl-DNA phosphodiesterase 1 (TDP1): qHTS in cells in absence of CPT; DT40 Tdp1-/- hTDP1 cells, no CPT, ATP luminescence, 48 h; Potency, µM (highest dose often 46.2 µM), for inactives: top-dose activity change, negative = growth inhibition, usual class: inhibitors; 15% of 420,000 active; also: potency is read from the fitted curve at half-maximal effect; nearly all actives have a fitted effect of over 55% in size
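Compound effects on proliferation are scored in DT40 Tdp1-/-;hTDP1 cells in the absence of CPT. ATP levels (CellTiter-Glo luminescence) are recorded after a ≥48 hr, 37 °C incubation.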
IL-1B inflam inh: inflammasome signaling inhibition, IL-1 beta readout; THP-1 LPS/ATP IL-1B secretion, AlphaLISA, 16 h; active compounds read low; activity change, % at 57.5 µM; 4.7% of 360,000 active; AID 743279; in the data active = activity change below about -50%; inconclusive = mostly about -30% to -49%
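Secreted IL-1B measured by AlphaLISA bead assay after 16 h compound exposure of THP-1 cells; compounds (final up to 57.5 uM) added 1 h before LPS (250 ng/mL) and ATP (1.25 mM) stimulation; lower signal means less secretion.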
Six1-Eya2 blk: inhibitors of human Six1/Eya2 interaction; 0.56% of 360,000 active; activity change, % (concentration not given with the values); Q15475+O00167; AlphaScreen GST-Six1/His-Eya2 binding, biochemical; active compounds read low; in the data active = activity change below about -65%; inconclusive = mostly about -30% to -63%
Target sequence (O00167 whole entry, looked up): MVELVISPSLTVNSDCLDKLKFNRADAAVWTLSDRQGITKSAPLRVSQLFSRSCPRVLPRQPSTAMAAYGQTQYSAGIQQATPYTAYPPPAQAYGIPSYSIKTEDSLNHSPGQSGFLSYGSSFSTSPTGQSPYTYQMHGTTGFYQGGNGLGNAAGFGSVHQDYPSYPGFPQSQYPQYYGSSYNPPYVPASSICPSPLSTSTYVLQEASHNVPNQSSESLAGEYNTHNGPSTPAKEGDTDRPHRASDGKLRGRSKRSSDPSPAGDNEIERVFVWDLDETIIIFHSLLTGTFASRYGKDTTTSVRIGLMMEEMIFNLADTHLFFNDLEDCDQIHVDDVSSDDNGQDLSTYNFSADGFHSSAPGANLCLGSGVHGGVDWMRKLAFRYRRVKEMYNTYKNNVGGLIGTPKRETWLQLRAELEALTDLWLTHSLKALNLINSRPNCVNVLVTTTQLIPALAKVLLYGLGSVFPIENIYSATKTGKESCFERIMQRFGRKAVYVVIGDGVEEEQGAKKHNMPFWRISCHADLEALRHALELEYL
Target sequence (Q15475 whole entry, looked up): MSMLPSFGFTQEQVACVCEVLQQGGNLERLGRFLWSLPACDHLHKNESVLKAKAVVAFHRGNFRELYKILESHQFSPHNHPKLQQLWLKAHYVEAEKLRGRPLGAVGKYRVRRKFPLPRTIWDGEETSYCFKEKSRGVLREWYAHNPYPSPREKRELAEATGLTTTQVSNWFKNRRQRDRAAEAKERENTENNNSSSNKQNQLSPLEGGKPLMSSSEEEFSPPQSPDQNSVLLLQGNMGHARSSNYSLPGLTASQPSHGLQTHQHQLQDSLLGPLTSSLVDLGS
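Six1/Eya2 binding was read as AlphaScreen signal after compounds were pinned into GST-Six1 plus His-tagged Eya2 (5X stock 250/500 nM) in pH 8.0 Tris/NaCl/TCEP buffer, beads added, then incubated 1 h, 37 C, dark.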
Active calls of the source: *; u = inconclusive; x = no result shown; [ ] = another dose, or the depositor's remark. This is a sample that favours compounds with a hit; in the whole collection about 18% have one here. Unless noted, calls follow the shape of the dose curve; as a rule, active = well fitted curve in the direction sought with a large enough effect; inconclusive = small, poorly fitted or top-dose-only effect, or another doubt; inactive = no such curve, though single readings can be large; an effect the other way counts as inactive or inconclusive. % is scaled to controls: 0 for no effect and ±100 for the full control effect.

SMILES	TDP1 block	CtBP-E1A blk	DT40 TDP1 CPT	TDP1 cell noCPT	IL-1B inflam inh	Six1-Eya2 blk
Cc1nc2c(c(C)nn2-c2ccccc2)c(C)c1CCC(=O)Nc1ccc(F)cc1	-5%	x	u	18µM*	x	x
Cc1cccc(C2CC3(CC(C)(C)NC(=S)N3)Oc3cc(O)ccc32)c1 (stereo not given)	8%	0	21µM*	13µM*	-73*	2
O=C1CC(c2cccc(Oc3ccccc3)c2)NC(=O)N1 (stereo not given)	2%	5	-13%	-14%	17	-1
Cc1ccc(CN2C(=O)C(O)(c3c(C)[nH]c4ccccc34)c3ccccc32)cc1 (stereo not given)	1%	x	6.5µM*	4.6µM*	x	x
CC12CCC=CC1C(c1cccc(Br)c1)N(Cc1ccccc1)C2=O (stereo not given)	1%	x	x	x	x	x
CCc1nc(SCC(=O)NCCc2ccccc2)n[nH]1	5%	4	-5%	-16%	18	12
COc1ccc(/C(=N\O)c2ncc(C(F)(F)F)cc2Cl)cc1	6%	1	u	u	8	-2
Cn1c(=O)c2c(nc(N3CCC(C(N)=O)CC3)n2CCSc2nc3ccccc3s2)n(C)c1=O	4%	x	u	u	13	8
CCN(CC)S(=O)(=O)c1ccc(-c2cc(C(=O)OC)sc2C(F)(F)F)cc1	0%	1	-30%	18µM*	-21	0
COc1ccc(CCNC(=O)CCCn2nc(C)c3sc4ccccc4c3c2=O)c(OC)c1	3%	x	23µM*	u	x	x
Cc1cccc(NC(=O)c2ccc3c(Cl)c4c(nc3c2)CCCC4)n1	3%	x	u	21µM*	-22	2
CCOC(=O)c1ccccc1NC(=O)Cn1nnc2sc3c(c2c1=O)CCCC3	0%	x	-15%	1%	x	x
COc1ccc(C#Cc2ccc(C3=CC(=O)CC(C)(C)C3=O)cc2)cc1	x	-4	u	16µM*	-9	-15
O=S1(=O)[C@H]2C[C@H](CO)O[C@@]2(CO)CN1Cc1ccc(-c2ccc(F)cc2)cc1	2%[56.1 µM]	3	u	u	64	4
[O]=[Bi][O][Bi]=[O]	4%	x	0%	1%	x	x
Cc1ccc(NC(=O)CSc2nn(-c3ccccc3)c(=S)s2)cc1S(=O)(=O)N(C)C	5%	0	5.2µM*	5.2µM*	-1	-6
Cc1ccc(NC(=O)CCn2nc(C)cc2C)cc1	3%	-3	0%	-4%	13	10
O=C(NCc1ccccc1)c1ccc2nnsc2c1	3%	20	-16%	-15%	4	3
O=c1nc(-c2ccccc2)c2cc(SC(F)F)ccc2[nH]1	x	2	-5%	0.41µM*	5	-23
Cc1ccc(N2C(=O)CCSC23C(=O)N(Cc2ccc(F)cc2)c2ccccc23)cc1 (stereo not given)	-8%	x	8.2µM*	8.2µM*	x	x
COc1cc(OC)c(NC2=CC(=O)C(=O)c3ccccc32)cc1Cl	x	x	12µM*	18µM*	u	-29
O=C(CCC(=O)NNC(=O)Nc1cccc(Cl)c1)NCc1ccccc1	5%	9	3%	-14%	-4	7
CCN1CCN(C(=O)C2=CC(c3ccc(C)cc3)=NS(=O)(=O)N2C)CC1	x	0	-28%	-16%	7	2
C/C(CCc1ccc2c(c1)OCO2)=N\NC(=O)c1ccc(C)cc1C	-1%	2	1%	2.9µM*	-10	-6
O=C(NCc1ccc(Cl)cc1)C1CCN(c2ncnc3c2nc2n3CCCCC2)CC1	2%	x	1%	-2%	x	x
SMILES	TDP1 block	CtBP-E1A blk	DT40 TDP1 CPT	TDP1 cell noCPT	IL-1B inflam inh	Six1-Eya2 blk
CCOC(=O)c1c(NC(=O)CCN2CCOCC2)sc(C)c1-c1ccccc1	1%	-13	21µM*	23µM*	-78*	-4
COc1cc(OC)cc(C(=O)N2CCN(Cc3ccccc3C(F)(F)F)CC2)c1	x	-7	u	u	-4	-5
COc1ccc(OC)c(NC(=O)Cn2c(CCC(=O)O)ccc2-c2ccc(C)cc2)c1	6%	-3	-5%	-10%	93	-6
CCCn1c(SCC(=O)NC2CCCCC2)nnc1-c1ccncc1	2%	-2	29µM*	-78%	30	7
COC(=O)CC1C(=O)NCCN1C(=O)c1c(F)cccc1F (stereo not given)	6%[0.0935 µM]	4	-11%	-1%	7	-6
c1ccc(-c2ccccc2OCCCN2CCCCCC2)cc1	0%	x	u	u	u	-2
COc1ccc(C(=O)NC2CCc3ccccc32)cc1OC1CCN(C(C)=O)CC1 (stereo not given)	0%	3	-22%	u	14	4
CC(C)OC(=O)CN1CCN(C2c3ccccc3-c3ccccc32)CC1	3%	-3	u	29µM*	5	-16
CC(=O)N1c2ccc(S(=O)(=O)N3CCC(C(=O)N4CC(C)CC(C)C4)CC3)cc2CC1C (stereo not given)	2%	-10	21µM*	u	-14	-6
CC(C(=O)NC1CCCC1)N1CCN(S(=O)(=O)c2ccc(C(C)(C)C)cc2)CC1 (stereo not given)	0%	-10	21µM*	10µM*	-1	1
Oc1ccccc1/C=N/Nc1ncc(Br)cn1	3%	8	9.2µM*	7.3µM*	15	u
CCOc1ccc(-c2nc(CSCC(=O)NC3CC3)c(C)o2)cc1	2%	x	u	u	10	4
COc1ccc(OC)c(N=C2C(=O)Nc3ccccc32)c1	8%	5	-6%	-1%	9	-6
Cc1ccc(NC(=O)c2sc3ncn(CC(=O)N4CCN(c5ccccn5)CC4)c(=O)c3c2C)cc1F	4%	-4	u	-17%	34	-6
O=C(CSc1cn(Cc2cccc(F)c2)c2ccccc12)NCc1ccc(F)cc1	-1%	7	-7%	-6%	12	-3
CCCCNC(=O)c1nc(-c2cccs2)oc1-c1ccc(Cl)cc1	x	9	u	15µM*	-5	2
CCCCOC(=O)c1ccc(NC(=O)c2ccc3c(c2)CCN3S(=O)(=O)c2ccccc2)cc1	-7%	x	5.8µM*	7.3µM*	x	x
CCCN(CCC)c1nc(NC2CCN(C(=O)OCC)CC2)nc(OC)n1	10%	3	16µM*	21µM*	-6	-27
Cc1ccc(Cn2c(C)c(C(=O)NCc3cccc(C(F)(F)F)c3)sc2=O)cc1	x	3	-1%	1%	-24	-5
Cc1ccc(C(=O)NCCc2csc(-c3cccnc3)n2)cc1	2%	-4	u	u	0	-2
